# From PubChem BioAssay (NCATS)
# Values without a mark were called inactive. No rule for the calls is given here.
# System: HIV-1 nucleocapsid protein NCp7 (binding to TG oligonucleotide)
# Assay: HIV Nucleocapsid (AID 346);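 also: potency is for inhibitors that block NC binding and lower polarization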
# Settings: HIV-1 NC / fluorescein-TGTGTGTG probe, fluorescence polarization
# Summary of the method: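 Reagents dispensed (10 nM TG4xF, 100 nM HIV-1 NC), plates spun, compounds pin-transferred, then incubated 1 hr at room temperature before FP imaging. Buffer: Hepes pH 7.5, 250mM NaCl, 1uM ZnCl2, 100 uM TCEP, 5 mM 2-mercaptoethanol.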
# Potency is read from the fitted curve at half-maximal effect.
row,Structure (SMILES),Potency [µM]
1,COc1cccc(-c2cncnc2NCc2cccnc2)c1,> 20
2,COc1ccc(NC(=O)N2CC[C@@]3(CCCN(C(=O)c4ccco4)C3)C2)cc1,> 20
3,COc1cccc(Cn2c(=O)c(-c3cccc(F)c3)nc3cncnc32)c1,> 20
4,COc1ncc2nc(CCc3ccccc3)c(=O)n(C3CC3)c2n1,> 20
5,COc1ccc(CNc2nc(-c3ccc(C(=O)N(C)C)cc3)nc3ccccc23)c(OC)c1,> 20
6,COc1ccc(Oc2ncc3nc(-c4cn(C)c5ccccc45)c(=O)n(CCC#N)c3n2)cc1,> 20
7,COc1cccc(-c2nc(NCCNC(C)=O)c3ccccc3n2)c1,> 20
8,O=C(c1ccncc1)N1CCC2(CC1)CN(c1ncccn1)C2,> 20
9,COc1ccc(-n2c(=O)c(CCc3ccccc3)nc3cnc(N4CCOCC4)nc32)cc1,> 20
10,Clc1ccccc1-c1ccc2ncnc(N3CCNCC3)c2c1,> 20
11,CN(C)c1ncc2nc(-c3cc(F)cc(F)c3)c(=O)n(CCc3ccccc3)c2n1,> 20
12,COc1ccccc1CNc1nc(-c2c(C)noc2C)nc2ccccc12,> 20
13,O=C(c1cnccn1)N1CCC2(CC1)CN(c1cccc(-c3ccccc3)c1)C2,> 20
14,N#Cc1ccc(CN2CC[C@@]3(CCCN(C(=O)c4cc(C(F)(F)F)cc(C(F)(F)F)c4)C3)C2)cc1,> 20
15,COCC(=O)N1CCC2(CC1)CN(c1ccc(-c3ccccc3)cc1)C2,> 20
16,Cc1noc(C)c1C(=O)N1CCC2(CC1)CN(c1cccc(-c3ccccc3)c1)C2,> 20
17,Cc1cnc(CNc2ncncc2-c2c(C)noc2C)cn1,> 20
18,COCCn1c(=O)c(-c2ccccc2)nc2cnc(N(C)C)nc21,> 20
19,O=C(c1cc(C(F)(F)F)cc(C(F)(F)F)c1)N1CCC2(CCN(Cc3ccncc3)CC2)CC1,> 20
20,Cc1cnc(CNc2ncnc3ccc(-c4ccc5c(c4)OCO5)cc23)cn1,> 20

row,Structure (SMILES),Potency [µM]
1,N#CCCn1c(=O)c(-c2ccccc2)nc2cnc(Oc3ccccc3)nc21,> 20
2,COc1ccccc1-c1cc(NCc2ccccc2)ncn1,> 20
3,COc1ccc(C(=O)N2CCC[C@@]3(CCN(CC(C)C)C3)C2)cc1,> 20
4,Clc1ccccc1-c1nc(-n2ccnc2)c2ccccc2n1,> 20
5,Cc1noc(C)c1C(=O)N1CCC2(CC1)CCN(c1ncccn1)CC2,> 20
6,O=c1cnc2cnc(N3CCNCC3)nc2n1CCc1ccccc1,> 20
7,CCNc1ncc2nc(-c3cc(F)cc(F)c3)c(=O)n(-c3ccccc3)c2n1,> 4
8,COc1cccc(-c2nccc(NCc3cccs3)n2)c1,> 20
9,COCC(=O)N1CCC2(CCCN(c3ncccn3)C2)CC1,> 20
10,COc1cccc(-c2cncnc2NCc2cccs2)c1,> 20
11,O=C(c1cnccn1)N1CCC2(CC1)CCN(c1ccncc1)CC2,> 20
12,O=c1cnc2cnc(N3CCOCC3)nc2n1Cc1ccc(F)cc1,20.6
13,O=c1c(-c2ccccc2)nc2cnc(Oc3ccccc3)nc2n1C1CC1,> 20
14,COc1ncc2nc(-c3cc(F)cc(F)c3)c(=O)n(C[C@H]3CCCO3)c2n1,> 20
15,COc1ccccc1-c1nc(NCc2cccs2)c2ccccc2n1,> 20
16,O=C(Nc1cccc(F)c1)N1CC2(CCN(C(=O)c3cnccn3)CC2)C1,> 20
17,COc1ccccc1CCn1c(=O)c(-c2cccs2)nc2cncnc21,> 20
18,COc1ccc(Oc2ncc3nc(-c4cccs4)c(=O)n(Cc4cccc(OC)c4)c3n2)cc1,> 20
19,O=C(c1cc(C(F)(F)F)cc(C(F)(F)F)c1)N1CCC2(CCCN(Cc3ccccc3)C2)CC1,> 20
20,CN(C)c1ncc2nc(-c3ccccc3)c(=O)n(CCc3ccccc3)c2n1,> 20
